Screens: PubChem, National Center for Advancing Translational Sciences (NCATS)
JMJD2A Tudor: blocks the human JMJD2A Tudor domain; O75164; AlphaScreen JMJD2A-Tudor / H3K4me3 peptide binding; hit rate 4.4% among 390,000; Potency, µM (doses to about 114 µM), inactives show at the highest dose activity change, negative = inhibition, most hits filed as inhibitors; note: % is set by controls: 0 for no effect and ±100 for the full control effect; nearly all actives have a fitted effect of over 50% in size
Target sequence (O75164 whole entry, looked up, the tested form may be a part): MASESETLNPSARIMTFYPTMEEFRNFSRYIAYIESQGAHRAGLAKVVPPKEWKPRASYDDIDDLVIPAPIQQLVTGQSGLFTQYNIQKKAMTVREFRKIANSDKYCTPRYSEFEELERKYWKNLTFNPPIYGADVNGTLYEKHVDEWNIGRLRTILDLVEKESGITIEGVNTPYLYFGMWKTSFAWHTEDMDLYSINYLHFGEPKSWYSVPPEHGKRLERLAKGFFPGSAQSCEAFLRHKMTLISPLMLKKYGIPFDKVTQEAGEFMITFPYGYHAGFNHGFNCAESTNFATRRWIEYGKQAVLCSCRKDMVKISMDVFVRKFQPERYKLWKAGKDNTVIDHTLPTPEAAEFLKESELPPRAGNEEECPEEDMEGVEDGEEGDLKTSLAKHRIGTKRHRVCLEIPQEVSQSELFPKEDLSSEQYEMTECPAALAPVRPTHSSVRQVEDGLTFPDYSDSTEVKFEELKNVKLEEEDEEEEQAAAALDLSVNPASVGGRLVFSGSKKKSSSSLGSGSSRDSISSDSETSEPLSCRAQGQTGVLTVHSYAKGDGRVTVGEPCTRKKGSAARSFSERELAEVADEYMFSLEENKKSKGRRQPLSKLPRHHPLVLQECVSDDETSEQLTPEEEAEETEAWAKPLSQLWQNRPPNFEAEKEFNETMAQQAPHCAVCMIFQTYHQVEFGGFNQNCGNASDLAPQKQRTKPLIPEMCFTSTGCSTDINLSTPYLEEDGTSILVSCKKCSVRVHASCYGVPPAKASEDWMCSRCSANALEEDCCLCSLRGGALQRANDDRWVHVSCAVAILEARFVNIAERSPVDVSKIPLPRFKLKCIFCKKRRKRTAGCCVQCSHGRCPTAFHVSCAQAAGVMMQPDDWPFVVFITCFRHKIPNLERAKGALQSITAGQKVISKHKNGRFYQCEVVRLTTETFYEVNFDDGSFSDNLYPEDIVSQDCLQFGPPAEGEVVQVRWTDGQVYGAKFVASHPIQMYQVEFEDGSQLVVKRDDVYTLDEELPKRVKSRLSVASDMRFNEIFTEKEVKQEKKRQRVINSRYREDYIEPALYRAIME
HP1b chromo inh: HP1-beta chromodomain-methylated histone interaction inhibition; AlphaScreen HP1-beta / biotin-H3K9me3 peptide binding; Potency, µM (series often up to 114 µM), for the others: at the highest dose activity change, negative = inhibition, usual class: inhibitors; hit rate 0.56% among 390,000; note: nearly all actives have a fitted effect of over 70% in size
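AlphaScreen: HP1-beta (50 nM) preformed 30 min with biotin-H3(1-18)K9me3 peptide (50 nM) in PBS pH 7.4, 0.01% Tween-20. Compound added for 30 min at RT, then streptavidin donor/nickel chelate acceptor beads (10 ug/mL) for 30 min.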
G9a inh: G9a (human) methyltransferase inhibition; Q96KQ7; G9a H3K9 monomethylation, AlphaScreen, 2 h; Potency, µM (top dose mostly 102 µM), for inactives: top-dose activity, negative = inhibition, actives largely listed as inhibitors; hit rate 8.8% among 350,000; AID 504332; note: % is set by controls: 0 for no effect and ±100 for the full control effect; nearly all actives have a fitted effect of over 75% in size
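Compounds were preincubated with 20 nM G9a for 15 min, after which biotinylated H3K9 peptide (500 nM) and SAM (20 uM) started a 2 h room-temperature reaction. Monomethylated product was quantified by antibody-based AlphaScreen chemiluminescence.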
VDR inhibitor: vitamin D3 receptor (human) inhibition | P11473 | VDR-SRC2-3 peptide fluorescence polarization, 2 h | Potency, µM, for inactives: max response, negative = inhibition, actives largely listed as inhibitors | hit rate 0.93% among 400,000; note: % is set by controls: 0 for no effect and ±100 for the full control effect
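Fluorescence polarization assay of small-molecule disruption of VDR binding to coregulator peptide SRC2-3. Compounds and controls pin-transferred, then read after 2 h incubation at ambient room temperature.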
PLK1 PBD inh: blocks phosphopeptide binding to human PLK1 polo-box domain. P53350. Plk1 PBD binding of FITC phosphopeptide, fluorescence polarization. Potency, µM, for the others: max response, negative = inhibition, most hits filed as inhibitors. hit rate 2.8% among 360,000. AID 720504; note: series mostly up to about 57 µM; % is set by controls: 0 for no effect and ±100 for the full control effect; nearly all actives have a fitted effect of over 65% in size
BAZ2B inh: inhibitors of human BAZ2B bromodomain; Q9UIF8; AlphaScreen BAZ2B-H3K14Ac peptide displacement; Potency, µM (series often up to 114 µM), for inactives: at the top dose activity change, negative = inhibition, most hits filed as inhibitors; hit rate 4.4% among 360,000; note: % is set by controls: 0 for no effect and ±100 for the full control effect; nearly all actives have a fitted effect of over 60% in size
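BAZ2B 50 nM plus b-H3(5-23)K14Ac 50 nM, PBS pH 7.4/0.01% Tween-20, 30 min RT; compound added (max 110 uM), 30 min RT; streptavidin donor/Ni-chelate acceptor beads 10 ug/mL final, 20 min dark; AlphaScreen read.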
The depositor's hits bear a star; u = inconclusive; x = no result given; ! = a repeat was not active; [ ] = dose if it differs, or a comment. Shown are actives, neighbours in structure and some others; about 11% of the full set was active somewhere. Calls come from the whole dose curve; as a rule, active = well fitted curve in the direction sought with a large enough effect; inconclusive = small, poorly fitted or top-dose-only effect, or another doubt; inactive = no such curve, though single readings can be large; an effect the other way counts as inactive or inconclusive. Potency is the fitted concentration of half-maximal effect.

SMILES	JMJD2A Tudor	HP1b chromo inh	G9a inh	VDR inhibitor	PLK1 PBD inh	BAZ2B inh
COc1ccc(-c2cccc(C3C4C=CCCC4(C)C(=O)N3Cc3ccccc3)c2)cc1 (stereo not drawn)	-23%	10%	x	-21%	x	x
O=C(Nc1nc2n(n1)C(c1ccc(F)cc1)C=C(c1ccccc1)N2)c1ccco1 (stereo not drawn)	-18%	29%	u	0%	x	-17%
CCN(CC)S(=O)(=O)c1ccc2c(c1)nc(CN(C)C(=O)Nc1ccc(C)c(F)c1)n2C	-10%	25%	2%[12.7 µM]	4%	x	-18%
CCCC(C)NC(=O)CN1C(=O)NC2(CCc3ccccc32)C1=O (stereo not drawn)	-15%	25%	-9%	5%	4%	0%
CC1CN(C(=O)CCC(=O)Nc2cc(F)ccc2F)c2ccccc2S1 (stereo not drawn)	-19%	10%	7%[59 µM]	-6%	x	-13%
Cc1ccc(CNC(=O)C(=O)NCC2OCCN2S(=O)(=O)c2ccc(Cl)cc2)cc1 (stereo not drawn)	-6%	19%	x	4%	2%	x
O=C(c1ccc2c(c1)OCO2)C1CCCN(Cc2ccc(OC(F)F)cc2)C1 (stereo not drawn)	-19%	32%	10%	-14%	-10%	-19%
COc1ccc(CN2CCC(N3CC(C)OC(C)C3)CC2)c(OC)c1OC (stereo not drawn)	20µM*	u	x	-1%	-2%	u
COc1ccc(NC(=O)CN(C)C(=O)c2ccc(=O)[nH]c2)cc1	4%	22%	-3%	15%	9%	-15%
COc1ccccc1CNC(=O)c1cn(C)c(=O)c2cc(OC)c(OC)cc12	13µM*	2%	-7%	u	19µM*	-12%
COc1cccc(COCCN2CCN(S(=O)(=O)c3ccccc3)CCC2=O)c1	-5%	20%	x	-3%	x	x
COc1ccc(CNc2ccc3c(c2)ncn3-c2ccccc2OC)cc1	28µM*	u	u	-6%	-5%	40µM*
CC(=O)Oc1ccc(NC(=O)Cc2ccccc2)c(C(=O)O)c1	-6%	47%	71µM*	-5%	3%	u
COC(=O)c1c(NC(=S)Nc2ccc(C(=O)N3CCOCC3)cc2)sc2c1CCC2	-16%	10%	50µM*	0%	-21%	-23%
Cc1cccc(NC(=O)C2CCN(c3nc4ccccc4[nH]3)CC2)c1C	-14%	19%[57 µM]	5%[59 µM]	12%	x	2%
CN(C)S(=O)(=O)c1ccc(C(=O)NCCSc2c(-c3ccccc3)[nH]c3ccccc23)cc1	-25%	-4%	-10%[59 µM]	-11%	x	-12%
O=C(CN1CCN(Cc2ccc(Cl)cc2)CC1)N/N=C/c1ccccc1F	-7%	46%	6%	-9%	-1%	-6%
CCc1ccc(N2C(=O)Cc3c2nc(N)c(C#N)c3N)cc1	-23%	11%	15%[12.7 µM]	-3%	-6%	-30%
O=S(=O)(c1ccc(F)cc1)N1CCN(S(=O)(=O)c2cc(F)ccc2F)CC1	u	-3%	21%[0.501 µM]	u	21µM*	-5%
Cc1ccccc1CS(=O)(=O)CCC(=O)NCCCN1CCN(c2ccccc2F)CC1	-17%	16%	10%[0.501 µM]	12%	-2%	-29%
Cc1cc(-c2ccc(C)c(S(=O)(=O)N(Cc3cccs3)C(C)C)c2)on1	-2%	7%	7%[59 µM]	13%	x	-3%
CN(C(=O)c1ccc(=O)n(Cc2ccc(Cl)cc2)c1)c1ccccc1	-10%	33%	6%	9%	-8%	20%
OC(COCc1cccs1)CN1CCN(c2cccc(Cl)c2)CC1 (stereo not drawn)	2.8µM*	u	10µM*	-13%	-8%	50µM*
CCOc1cc(-c2sc(Nc3cc(C)ccc3OC)n[n+]2-c2ccccc2)ccc1OC	56µM*	-11%	-42%[12.7 µM]	-20%	-24%	56µM*
O=[N+]([O-])c1ccccc1Sc1nccn1Cc1ccccc1	u	0%	50µM*	-11%	2%	u
SMILES	JMJD2A Tudor	HP1b chromo inh	G9a inh	VDR inhibitor	PLK1 PBD inh	BAZ2B inh
COc1ccc(/C(C)=N/NC(=O)c2nnn(-c3nonc3N)c2-c2cccs2)cc1	-7%	27%	46%	-3%	-8%	0%
CC(=O)OC1CC2C(C)(C)C(O)CC(O)[C@@]2(C)C2CC[C@@]3(C)C(=CC(=O)OC3c3ccoc3)[C@]12C (stereo partly drawn)	x	x	u	-9%	x	x
CC(=O)Nc1ccc(C(C#N)=Cc2ccc(N(C)CCC#N)cc2)cc1	x	x	x	x	6%	x
CCCCCS(=O)(=O)c1oc(-c2cccs2)nc1S(=O)(=O)c1ccc(C)cc1	-15%	54%	3.5µM*	u	x	-5%
Cc1ccn2cc(-c3ccc4c(c3)NC(=O)CO4)nc2c1	-18%	28%	-2%	-21%	-10%	-21%
C=CCNCCOCCOc1ccc(C)cc1Br	5µM*	u	3.2µM*	-2%	5%	56µM*
Cc1ccc(C)c(OCCCNCc2ccccc2)c1	45µM*	-20%	u	14%	2%	u
CN1CCc2c(sc3c2C(=O)NC(c2ccccn2)N3)C1 (stereo not drawn)	20µM*	36%	25µM*	25µM*	u	45µM*
Nc1ccc(S(=O)(=O)N2CCN(S(=O)(=O)c3c(F)cccc3F)CC2)cc1	89µM*	x	x	x	x	x
Cc1oc2ncn(CC(C)C)c(=O)c2c1C(=O)NCCCN(Cc1ccccc1)C(C)C	-7%	16%	-18%[59 µM]	22%	x	10%[57.1 µM]
CCOC(=O)c1c(C)[nH]c(O)c1C=Nc1ccc(C(F)(F)F)cc1	u	-8%	45µM*	-7%	-15%	-9%
O=C(Nc1ccc(O)c(C(=O)O)c1)Oc1ccccc1	-21%	29%	50µM*	-14%	-27%	-1%
CCN1CCN(Cc2c(O)ccc3oc(C)c(C(=O)Nc4cccc(C(F)(F)F)c4)c23)CC1	-31%	31%	-2%[59 µM]	22%	x	-19%
COc1ccc(C2C=C3CN(C(=O)OC(C)(C)C)S(=O)(=O)C3CC2OC(=O)c2cccc(C)c2)cc1 (stereo not drawn)	-21%	32%	x	-2%	x	x
Cc1ccc(NC(=S)N(Cc2ccco2)C2CCN(C(C)C)CC2)cc1	-15%	18%	-6%[59 µM]	-17%	-10%	-9%
CNc1nnc(SCC(=O)N2c3ccccc3NC(=O)CC2C)s1 (stereo not drawn)	-7%	26%	12%[2.33 µM]	15%	-14%	5%
O=C(NC(=S)N1CCN(c2ccccn2)CC1)c1ccco1	-12%	11%	56µM*	-10%	-9%	u
CCN(CC)S(=O)(=O)c1cccc(C(=O)c2c(C)cc3ccccn23)c1	-15%	50%	19%[59 µM]	-15%	2%	-2%
CCCCn1c2c(c(=O)n(C)c1=O)C(CC(=O)OCC(=O)Nc1cccc(C(F)(F)F)c1)C(=O)N2 (stereo not drawn)	-17%	28%	32µM*	-18%	-12%	-4%
O=C(CNS(=O)(=O)c1ccccc1)N/N=C\c1ccc(Cl)cc1	-33%[57.1 µM]	u	13%[59 µM]	-18%	24µM*	7%
